CSC inhib = blocks cancer stem cells. inhibition, % at 7.5 µM. cancer stem cell-like cells viability, luminescence. AID 2717. 300,000 compounds, 1.1% hits; in the data active = inhibition above about 75%; tested in HMLE shEcad cells
MPTP block = permeability transition pore inhibition; inhibition, % at 10 µM; isolated mouse mitochondria, Ca2+ swelling absorbance, 30 min; 360,000 compounds, 1.4% hits; AID 602449;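 active = inhibition of 50% or more, scaled per plate between neutral and stimulator controls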;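 also: 0% = DMSO wells given calcium and 100% = 1 mM EGTA wells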
NR3A LBD binder = modulators (binders) of human NR3A ligand-binding domain; NR3A LBD differential scanning fluorimetry, Tm shift; 0% = protein alone, 100% = glycine-bound protein; Tm shift relative to glycine control, % at 25 µM; 340,000 compounds, 2.5% hits; AID 1259313;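 active = melting temperature shift of at least 10% of the positive control shift, at one fixed dose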
Gli-Sufu antag = antagonists of Gli-Sufu signaling | Sufu-KO-LIGHT fibroblasts, Gli luciferase reporter luminescence | inhibition, % at 5 µM | 340,000 compounds, 0.74% hits;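 active = inhibition above about 55%, limit read from the data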;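 also: 0% = DMSO-treated cells and 100% = wells with medium but no cells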
Mdm2-MdmX inh = disrupts the human Mdm2-MdmX interaction | 330,000 compounds, 3% hits | AID 485346 | O15151+Q00987 | SaOS-2 split-luciferase Mdm2/MdmX complementation, luminescence | inhibition, % at 8 µM;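 active = inhibition of at least 50% at 8 µM in the primary screen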
Beta cell apopt = beta cell apoptosis inhibition; protection from apoptosis, % (concentration not given with the values); 300,000 compounds, 0.8% hits; INS-1E cytokine-induced death, ATP luminescence, 48 h; percent of positive-control rescue, neutral wells zero; AID 435005;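 active = Every replicate reaches about 75%, or at least half do and their mean reaches it too, limit read from the data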;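 also: 0% = cytokine-treated negative control wells and 100% = positive control rescue; higher means more ATP so stronger rescue from cytokine killing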
* = called active by the depositor; x = no result given. This is a sample that favours compounds with a hit; in the whole collection about 6.6% have one here.

SMILES	CSC inhib	MPTP block	NR3A LBD binder	Gli-Sufu antag	Mdm2-MdmX inh	Beta cell apopt
CN(C)CCCC1Sc2ccccc2Sc2ccccc21 (stereo unspecified)	9.9	-3.3	1.2	8.8	48.0	x
CCc1cc(-c2[nH]ncc2-c2ccc(OC)cc2)c(O)cc1O	52.9	1.6	40.6*	4.0	36.6	-11.8
CCCCn1c(N)c(N(CC(C)C)C(=O)CSc2nnc(-c3ccc(Cl)cc3)o2)c(=O)[nH]c1=O	-3.2	0.4	10.1*	-2.0	10.5	-2.1
C=CCn1cnc2c(c1=O)c1nc3ccccc3nc1n2/N=C/c1ccccn1	x	0.5	-1.5	7.0	x	x
Cc1ccc(/C=C/C(=O)N2CCN(c3cccc(C(F)(F)F)c3)CC2)cc1	0.8	13.5	20.7*	12.3	19.4	-9.2
CCCC(C)c1nnc(NC(=O)COc2ccc3c(c2)OCO3)s1 (stereo unspecified)	85.3*	0.3	-0.8	-6.2	4.6	1.4
CN(C)CCn1c(=O)n(-c2ccc(F)cc2)c(=O)c2c3c(sc21)CCCCC3	-12.6	-1.9	-1.1	6.6	15.7	-4.4
O=C(CCNC(=O)C1CCN(S(=O)(=O)c2ccccc2)CC1)NCc1ccccc1Cl	-12.6	-0.8	0.7	-10.6	-3.3	-1.6
O=C(Nc1cc(C(F)(F)F)ccc1Cl)c1ccc(NC(=O)C(F)(F)F)cc1	2.3	7.2	28.5*	-5.9	-12.3	-11.7
Cc1ccc(NCc2nc(SCC(=O)Nc3ccccc3)n[nH]2)cc1	13.2	-0.9	-8.2	-3.3	-4.7	-6.9
COc1ccc(-c2csc3ncnc(NCCCO)c23)cc1	-8.0	6.0	-1.2	-2.2	45.7	-3.2
COC(=O)c1ccc(C(=O)NC2CCCc3c2cnn3-c2ccccc2F)nc1 (stereo unspecified)	62.1	-0.9	-3.0	40.2	42.0	16.2
COc1ccc(-c2c(-c3ccccc3OC)oc3ccccc23)cc1F	25.8	4.6	3.2	3.7	1.2	1.0
COc1cc(NC(=O)c2cc(C)on2)cc(C(=O)Nc2cccc(C(F)(F)F)c2)c1	87.7*	17.9	1.8	14.2	34.1	38.4
Cc1ccc(S(=O)(=O)Nc2ccc(-c3nc4ccc(C)cc4s3)cc2)cc1	18.7	-4.2	16.0*	x	11.6	2.2
NC(CCC(=O)O)C12CC3CC(CC(C3)C1)C2 (stereo unspecified)	-2.3	-1.4	1.3	-5.7	0.5	-11.6
Cn1c(Nc2ccccc2)nc2ccccc21	4.0	1.4	12.0*	3.1	6.8	6.2
Cc1ccc(NC(=O)CN(C)C(=O)c2cccc(S(=O)(=O)N3CCc4ccccc43)c2)cc1	4.3	-0.9	-10.8	9.6	19.1	0.3
CCCc1cc(=O)[nH]c(Nc2ccc(O)cc2)n1	-6.5	0.1	10.0*	-5.8	-21.9	-2.8
O=C(Cc1ccc(Cl)cc1)Nc1ccc2c(c1)C(=O)NC2=O	91.3*	7.7	-4.3	0.0	18.0	118.5*
CC(c1ccon1)N(C)C(=O)CCc1nnc(C2(c3ccc(Cl)cc3)CCC2)o1 (stereo unspecified)	-5.0	-0.1	-1.4	3.0	-24.2	-1.4
COCCOC(=O)c1[nH]c2c(c1C)C(=O)CC(c1cc(OC)c(OC)c(OC)c1)C2 (stereo unspecified)	-1.1	-0.3	-1.4	34.5	31.8	4.6
O=[N+]([O-])c1ccccc1N/N=C/c1cccc(O)c1O	86.4*	5.2	0.3	12.8	-35.0	20.4
Cn1c(C(=O)Nc2ccccc2)cc2sccc21	2.6	-0.1	21.7*	-18.5	-26.7	5.6
Cn1c(CNc2ccc(Cl)cc2)nc2ccccc21	57.8	-1.3	12.2*	-72.1	-28.7	-10.6
SMILES	CSC inhib	MPTP block	NR3A LBD binder	Gli-Sufu antag	Mdm2-MdmX inh	Beta cell apopt
COc1cccc(CNCCO)c1OCc1ccccc1	-0.6	-3.5	-1.6	2.5	16.0	0.9
Cc1c(Cl)ccc2c1NC(=O)[C@]21N[C@@H](Cc2ccccc2)[C@H]2C(=O)N(c3ccc(F)cc3)C(=O)[C@H]21	2.1	4.5	13.1*	19.0	32.3	0.1
CN(N=Nc1nc[nH]c1C(N)=O)C1CCCCC1	x	-1.3	x	x	x	x
O=C(Nc1ccccc1C(=O)O)c1cccc(NS(=O)(=O)c2ccc(Br)cc2)c1	x	0.2	7.6	-2.1	x	x
Nc1cc2c(cc1[N+](=O)[O-])-c1ccccc1C2=NO	x	3.1	22.8*	-25.1	x	x
CCOC(=O)c1c(NC(=O)/C=C/c2ccc3c(c2)OCO3)sc(C)c1CC	122.5*	4.9	-0.5	-9.9	-7.1	2.2
Nc1nonc1-n1nnc(C(=O)N/N=C/c2ccco2)c1CSc1ccccc1	0.6	-1.1	26.5*	16.8	3.0	-2.8
COc1ccccc1NS(=O)(=O)c1cc(C(=O)NC2CC(C)(C)NC(C)(C)C2)ccc1Cl	x	-1.5	1.8	-5.9	x	x
COc1ccc(-c2nc(SCC(=O)Nc3cc(C)on3)n[nH]2)cc1	-2.5	-2.6	10.0*	-4.8	21.1	7.2
CC[C@@]1(C(=O)OC)N[C@H](CN(C)C(=O)Nc2ccccc2)[C@@H]2C(=O)N(Cc3ccccc3)C(=O)[C@@H]21	x	0.1	1.2	11.1	1.6	x
Cc1ccc2oc(C(=O)N3CCN(Cc4nccn4C)CC3)c(C)c2c1	18.4	-1.0	0.5	1.8	13.1	-6.3
OC(CN1CCN(c2ncc(C(F)(F)F)cc2Cl)CC1)c1ccccc1 (stereo unspecified)	32.5	-0.1	-1.3	1.5	-4.7	-1.8
Cc1c(C(=O)N2CCN(C(c3ccccc3)c3ccccc3)CC2)oc2ccccc12	35.6	-0.6	0.4	3.5	34.6	-0.1
CC#CC(=O)N1CCC(C(=O)Nc2ccc(Oc3ccccc3)nc2)CC1	-13.3	0.4	-0.6	-7.9	-15.0	-8.3
CCc1ccccc1OCC(=O)Nc1cccc(S(=O)(=O)NC2=NCCC2)c1	x	-2.3	-0.3	2.2	6.7	x
CCOc1ccc(CNC(=O)Nc2ccccc2)cc1	x	-0.3	-3.7	-22.2	-13.4	x
O=C(CCCCn1c(=O)c2ccccc2n(Cc2ccc(Cl)cc2)c1=O)NCc1ccco1	46.9	-5.6	13.6*	-7.0	21.1	7.9
COc1ccc(-n2nc(C)c3sc(C)nc3c2=O)cc1	-4.5	0.1	0.9	-2.1	18.0	-5.9
FC(F)Oc1ccc(-n2cc(-c3ccc(Cl)cc3)[n+]3c2CCCCC3)cc1	-5.9	4.0	3.5	47.2	-5.2	14.4
Cc1cccn2c(/C=N/OCc3cccc(F)c3)c(-c3ccc(Cl)cc3)nc12	84.9*	2.8	-4.7	4.9	20.7	5.3
O=C(Nc1cccc2ccccc12)N(CCO)C1CCS(=O)(=O)C1 (stereo unspecified)	-2.0	-0.2	0.5	-3.3	3.4	-0.9
CCc1ccc(NC(=O)c2ccc(OC)c([N+](=O)[O-])c2)cc1	10.3	4.8	12.4*	1.2	-17.3	-1.3
O=C1S/C(=C\c2ccccn2)C(=O)N1Cc1ccccc1F	-5.0	-2.8	13.0*	16.6	5.9	-1.3
COc1ccc(CN2C(=O)C(CC(=O)NCCCN(C)C)CC(C(=O)N(C)C)=C2C)cc1 (stereo unspecified)	x	-0.4	x	x	x	x
Oc1ccccc1C1Nc2cccc3cccc(c23)N1	-0.2	2.8	11.5*	27.3	0.7	3.3
CCOC(=O)N1CCN(C(=O)C2CCN(C(=O)c3ccccc3C)CC2)CC1	x	0.2	0.1	0.5	x	x
CCOc1ccc(Br)cc1S(=O)(=O)Nc1cccc(S(=O)(=O)N(C)c2ccccc2)c1	25.6	32.6	11.9*	4.6	30.7	x
